In the library only some 2.5% were active in any assay of this set; here they are far more common.
HSF1 inhib = HSF1 inhibitors in luciferase reporter cells, primary screen, cell-based, NIH3T3, luminescence. hit rate 0.77% among 300,000. AID 2098, 2009. activity change, negative = inhibition, % at 7.5 µM (by protocol). NIH3T3-HGL HSE-luciferase, MG132-induced, luminescence 8 h; stronger effect = lower value;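 active = more than half of replicate wells show activity change below -50%, luminescence cut by over half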;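 also: luciferase reports HSF-1 transcriptional activity via heat shock element; 0% = median of DMSO wells and -100% = zero luminescence signal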
GC-B act = human GC-B receptor activators, primary screen, HEK293 GC-B cells, cGMP TR-FRET, EC30 CNP | Atrial natriuretic peptide receptor 2 (Homo sapiens), P20594 | 0% at EC30 CNP, 100% saturating CNP | activation, % at 10 µM | hit rate 0.11% among 370,000 | AID 1920062, 2024;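 active = activation at 10 µM reaching about 35% in either raw or pattern-adjusted values, limit read from the data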
Dyrk1A ADPGlo = rat Dyrk1A kinase inhibitors, primary screen, biochemical, single point, plate reader. ADP-Glo luminescence, NFATc1 peptide. AID 504441, 2011. inhibition, % at 12.5 µM. hit rate 0.43% among 310,000; in the data active = inhibition above about 50%;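 also: plate controls were vehicle with enzyme for no effect and no enzyme for full effect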
aDG glyco up = activators of alpha-DG glycosylation, primary screen, uHTS, Pro5-aDG cells, AlphaScreen | alpha-DG glycosylation AlphaScreen (IIH6); 0% Pro5, 100% B10-LARGE cell signal | AID 624168, 2012 | hit rate 0.22% among 360,000 | activation, % at 10 µM;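 active = activation of at least 8% versus controls, or a plate z-score of at least 8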;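 also: Pro5 are CHO cells carrying HIG-tagged alpha-DG that lacks glycosylation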
GC-A act = GC-A stimulated cGMP production enhancers – HEK293 GC-A cells, cGMP TR-FRET, EC30 ANP, primary screen; 0% at EC30 ANP, 100% saturating ANP; activation, % at 10 µM; hit rate 0.14% among 370,000; AID 1671463, 2021; in the data active = activation above about 40%
Target sequence (P16066 whole entry, looked up): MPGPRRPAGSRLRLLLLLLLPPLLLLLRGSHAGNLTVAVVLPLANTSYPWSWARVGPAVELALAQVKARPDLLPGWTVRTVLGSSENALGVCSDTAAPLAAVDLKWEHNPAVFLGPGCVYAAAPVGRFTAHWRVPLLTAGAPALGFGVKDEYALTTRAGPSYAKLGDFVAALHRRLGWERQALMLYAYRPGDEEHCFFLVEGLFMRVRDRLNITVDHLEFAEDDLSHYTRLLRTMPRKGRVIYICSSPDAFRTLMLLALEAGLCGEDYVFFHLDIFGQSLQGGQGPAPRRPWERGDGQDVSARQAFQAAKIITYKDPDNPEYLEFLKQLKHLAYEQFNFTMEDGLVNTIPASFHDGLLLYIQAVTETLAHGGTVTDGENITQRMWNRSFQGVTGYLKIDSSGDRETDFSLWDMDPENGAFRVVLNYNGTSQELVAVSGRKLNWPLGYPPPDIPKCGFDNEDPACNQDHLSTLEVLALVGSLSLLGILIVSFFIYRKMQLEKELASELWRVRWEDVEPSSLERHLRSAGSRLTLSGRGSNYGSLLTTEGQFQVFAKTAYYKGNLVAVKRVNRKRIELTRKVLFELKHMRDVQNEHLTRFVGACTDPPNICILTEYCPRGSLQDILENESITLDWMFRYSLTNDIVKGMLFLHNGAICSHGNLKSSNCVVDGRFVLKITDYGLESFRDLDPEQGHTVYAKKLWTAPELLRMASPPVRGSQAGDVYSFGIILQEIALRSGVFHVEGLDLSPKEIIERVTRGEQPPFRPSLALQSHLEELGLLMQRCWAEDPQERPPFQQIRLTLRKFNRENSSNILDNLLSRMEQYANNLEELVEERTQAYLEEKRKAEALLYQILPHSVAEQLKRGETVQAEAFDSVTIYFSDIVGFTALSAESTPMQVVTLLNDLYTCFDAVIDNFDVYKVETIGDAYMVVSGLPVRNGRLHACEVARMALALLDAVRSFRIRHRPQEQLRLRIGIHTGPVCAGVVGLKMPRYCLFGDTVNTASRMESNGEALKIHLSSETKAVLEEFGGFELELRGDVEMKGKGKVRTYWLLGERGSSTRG
HSF-1 act = HSF-1 activators, primary screen, NIH3T3-HGL cells, MG132 stress, luminescence, single point; NIH3T3-HGL HSF-1 luciferase reporter, 8 h; 100% = twice DMSO control signal; activation, % at 9 µM; hit rate 1.7% among 300,000; AID 504408, 2011;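 active = mean replicate activation of at least 50% with a set share of replicates each reaching 50%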;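 also: 0% = median of the neutral control wells and 100% = twice that signal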
* hit, by the source's call; . = no result given.

SMILES | HSF1 inhib | GC-B act | Dyrk1A ADPGlo | aDG glyco up | GC-A act | HSF-1 act
CNC(=O)C[C@H]1C(=O)N(C2CCCCC2)C[C@@H]1CSC | . | -2 | . | 0 | 2 | .
Oc1c(CN2CCCCC2)cc(Br)c2cccnc12 | -60* | -2 | . | 0 | -3 | -58
Nc1nc(-c2ccc(F)cc2)cc(C(F)(F)F)n1 | 3 | 2 | -5 | 0 | 1 | 7
O=C(/C=C/c1ccc(Cl)c(Cl)c1)NC1=NCCS1 | 25 | -9 | -3 | 0 | -2 | 54*
COC(=O)c1ccc(NC(=O)C(=O)c2cccn2C)cc1 | 20 | 1 | 11 | 0 | 1 | 61*
O=C1NC(=S)S/C1=C\c1ccc(SCc2ccccc2)o1 | . | 5 | 25 | 0 | -3 | .
O=C(NC1CCCC1)C(c1ccncc1)N(Cc1ccccc1)C(=O)c1ccc(-c2ccccc2)[nH]1 (stereo unspecified) | 44 | -3 | -7 | 1 | -3 | 73*
CCCNC(=O)C1CCN(S(=O)(=O)c2cccs2)CC1 | 3 | -2 | 5 | 0 | -1 | -2
CC(=O)Nc1ccc2c(c1)C(=O)c1ccccc1C2=O | 25 | -6 | -2 | 0 | 7 | 30
CC1(C)Cc2c(sc(NC(=O)c3ccc4ncsc4c3)c2C(N)=O)C(C)(C)N1 | -53* | -1 | 2 | 2 | -4 | -54
CCn1ccnc1CNC(=O)CC1C(=O)NCCN1Cc1ccc(OC)cc1OC (stereo unspecified) | -2 | 3 | -2 | 0 | 2 | -3
COCCCNC(=O)CCn1c(=O)c2ccccc2n(CC(=O)Nc2cc(Cl)ccc2C)c1=O | 45 | -5 | -2 | 0 | 0 | 83*
Cc1ccc(S(=O)(=O)NCc2ccncc2)c(C)c1C | -7 | 5 | 6 | 7.2* | 3 | 3
O=C(Nc1ccc(N2CCOCC2)c(Cl)c1)c1ccc([N+](=O)[O-])o1 | 108 | 5 | -1 | -1 | 3 | 141*
COCCN(C(=O)COC(=O)CCn1c(C)csc1=O)c1c(N)n(Cc2ccccc2)c(=O)[nH]c1=O | -2 | 3 | -6 | 0 | 3 | 1
CCCC(=O)NC1=C(Cl)C(=O)c2ccccc2C1=O | 91* | -11 | 6 | 0 | 6 | 91*
O=C(N/N=C/c1ccc([N+](=O)[O-])o1)C1CCCC1 | 19 | -2 | -1 | 6 | 2 | 24
CCCCCC(=O)NC(NC(=S)Nc1ccc(S(N)(=O)=O)cc1)C(Cl)(Cl)Cl (stereo unspecified) | 3 | 0 | 0 | 0 | -3 | -3
O=C(O)C1=C[C@H](c2ccccc2)C[C@H](OCc2ccc(CO)cc2)O1 | 5 | 6 | 9 | 0 | -2 | 12
O=C(NCC1CCCO1)c1nn2c(C(F)(F)F)cc(-c3cc(Br)cs3)nc2c1Br (stereo unspecified) | 19 | 6 | -4 | 0 | 6 | 62*
CCN(CC)c1ccc2c(cc1=O)[C@@H](NC)CCc1cc(OC)c(OC)c(OC)c1-2 | -12 | -1 | 1 | 0 | -3 | 7
Cc1ccccc1OCc1nnc(SCCN2CCCC2)n1-c1ccccc1 | 1 | -2 | -2 | 1 | -9 | -19
O=C(CSc1nnc(-c2ccncc2)o1)Nc1ccccc1Cl | 1 | 3 | -4 | 0 | 0 | 6
CCO[C@@H]1OC(C(=O)Nc2ccccc2)=C[C@H](C)[C@H]1CCCO | -9 | -1 | 3 | 0 | 0 | -15
CC(C)(C)OC(=O)N/N=C\c1ccc([N+](=O)[O-])s1 | 16 | -1 | 0 | 0 | 4 | 12
SMILES | HSF1 inhib | GC-B act | Dyrk1A ADPGlo | aDG glyco up | GC-A act | HSF-1 act
CCCC(C)NC(=O)COC(=O)c1ccccc1SCC(=O)NC(C)CCC (stereo unspecified) | -3 | 5 | 7 | 0 | 3 | 4
Cc1ccc(OCC(=O)Nc2ccc(N3CCN(S(C)(=O)=O)CC3)cc2)cc1C | 35 | -2 | 0 | 0 | -3 | 61*
O=C1CN(C(=O)c2ccc(Br)o2)C(c2ccc(F)cc2)c2cc(Cl)ccc2N1 (stereo unspecified) | 29 | -21 | -3 | 0 | -39 | 55*
COc1ccc(-c2csc(C)n2)cc1Br | 19 | 7 | 2 | 0 | -3 | 29
Cc1ccc(C(O)P(=O)(OCCC(C)C)c2ccc(N(C)C)cc2)cc1 (stereo unspecified) | 6 | -4 | -3 | 0 | -8 | 23
Cc1ccc(-c2nc3ncccc3o2)cc1NC(=O)c1ccc([N+](=O)[O-])o1 | 91 | . | -2 | 0 | . | 139*
CC(C)c1ccc(N(C(=O)c2csnn2)C(C(=O)NC(C)(C)C)c2ccncc2)cc1 (stereo unspecified) | 40 | -1 | 0 | 0 | 6 | 66*
CN(C)c1ccc(C(=O)Nc2cccc(S(=O)(=O)NC3=NCCCCC3)c2)cc1 | . | -6 | . | 0 | -2 | .
COc1ccc(-n2ncc3c(N4CCN(c5cccc(C)c5C)CC4)ncnc32)cc1 | -1 | -10 | 6 | 0 | -7 | 3
O=C(N=Nc1c(O)[nH]c2ccccc12)c1cccs1 | 25 | -7 | 7 | 0 | -1 | 76*
COc1ccc2c3n(nc2c1)CCN=C3c1ccc(C)cc1 | . | -12 | 3 | 0 | -2 | .
COCCCNC(=O)Cn1cnc2sc(C)c(S(=O)(=O)N3CCN(c4ccccc4OC)CC3)c2c1=O | -72* | -1 | -8 | 0 | 0 | -78
O=C(CSc1nccn1Cc1ccco1)Nc1cccc(F)c1 | -74* | -2 | . | 0 | -3 | -79
COC(=O)c1ccc(NC(=O)Nc2ccc3c(c2)OCO3)cc1 | 11 | 0 | -6 | 0 | 1 | 17
O=C(Nc1ccc2ccccc2c1)c1cc(F)c(F)cc1Cl | 53 | -2 | . | 0 | -3 | 59*
Cn1nnc2c[n+](CC(=O)c3ccc4ccccc4c3)cc(Br)c21 | 41 | -13 | 12 | 0 | -19 | 93*
O=c1c2c3c(sc2nc(NCCOCCO)n1Cc1ccco1)CCCCC3 | -62* | -3 | . | 0 | 3 | -62
CC(C)(C)c1ccc(C(=O)NC(=S)NNC(=O)c2cccs2)cc1 | -60* | -3 | -1 | 1 | -7 | -56
CCc1cc(C=NC2CCCCC2)c(O)s1 | -56* | 5 | 8 | 0 | -3 | -63
Cc1ccc(C)c(-n2c(CNC(=O)c3ccco3)nnc2SCC(=O)N2CCc3ccccc32)c1 | 11 | -2 | 3 | 0 | 0 | 58*

Assay outcomes: PubChem BioAssay, several laboratories
